Records with an inconclusive call do not appear. Active and inactive are the calls of the source. Calls come from the whole dose curve; as a rule, active = well fitted cell-killing curve with a large enough effect; inconclusive = small, poorly fitted or top-dose-only effect, or effect the other way; inactive = no such curve, though single readings can be large or run the other way.
Experiment: Cell Viability - LYMP2-005 (AID 967);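 note: cells exposed to compound for 24 h at 37 °C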
Conditions: LYMP2-005 lymphoblastoid cell viability; series mostly up to 92.2 µM; activity change, negative = viability loss: at the top concentration
Excerpt: NIH Chemical Genomics Center [NCGC]
NIH Molecular Libraries Screening Centers Network [MLSCN]
National Institutes of Environmental Health Sciences [NIEHS]
National Toxicology Program [NTP]
We have developed a 1536-well cell-based assay for quantitative high throughput screening (qHTS) against a number of cell lines to determine in vitro cytotoxicity of small molecules. This particular assay uses a human lymphoblastoid cell line (LYMP2-005) purchased from Coriell Institute for Medical Research.
NCGC Assay Protocol Summary:
The CellTiter-Glo luminescent cell viability assay (Promega) is a homogeneous method to measure the number of viable cells in culture. The end point readout of this assay is based on quantitation of intracellular ATP, an indicator of metabolic activity, using the luciferase reaction. Luciferase catalyzes the oxidation of beetle Luciferin to oxyluciferin and light in the presence of ATP. The luminescent signal is proportional to amount of ATP present.
Using the CellTiter-Glo luminescent cell viability assay, the amount of cellular ATP was measured in the lymphoblastoid cell line with complete culture medium following compound treatment for 24 hours. The assay was performed in opaque white Kalypsys 1536-well plates. In the screen, tetraoctylammonium bromide was used as positive control. Library compounds were measured for their ability to cause acute toxicity in the cell line, as reflected by a decrease in intracellular ATP levels, in a concentration-dependent manner. […] AC50 values were determined from concentration-response data modeled with the standard Hill equation.
qHTS protocol for CellTiter Glo lymphoblastoid cellular assay
[Step] [Parameter] [Value] [Description]
1. Reagent; 5 uL; 2500 lymphoblastoid cells/well
2. Time; 5 hr; 37 C incubation
4. Controls; 23 nL; Tetraoctylammonium bromide 6.4pM to 92 uM
5. Time; 24 hr; 37 C incubation
6. Reagent; 5 uL; CellTiter Glo reagent
7. Time; 30 min; Room Temperature
8. Detection; Luminescence; Viewlux plate reader
Keywords: cell viability, cytotoxicity, lymphoblastoid cell line, luminescence, NTPHTS, NTPHTS_NCGC, NIEHS, DSSTox, MLSMR, MLSCN, NIH Roadmap, qHTS, NCGC

Structure (SMILES) | activity change, negative = viability loss
CCC#N | 9.39% (inactive)
ClC(Cl)c1ccccc1 | 8.42% (inactive)
CCCCOC(=O)c1ccccc1N | 9.93% (inactive)
CCN(N=O)C(N)=O | 3.93% (inactive)
Cc1ccc(N)cc1Cl | 8.13% (inactive)
CC(C)(Cl)Cl | 6.45% (inactive)
Oc1cccc(Cl)c1 | -3.31% (inactive)
CCCCNC(=O)n1c(NC(=O)OC)nc2ccccc21 | -29.4% (inactive)
OCCBr | -15.8% (inactive)
NNC(N)=S | 7.36% (inactive)
COc1ccc(C=O)cc1 | 13.2% (inactive)
O=Cc1ccc2c(c1)OCO2 | 17.9% (inactive)
C/C=C/CC#N | 0.748% (inactive)
Clc1ccccc1 | -22.9% (inactive)
CN(C)C(=O)Nc1ccc(Cl)cc1 | 2.48% (inactive)
CCCCCC[N+](=O)[O-] | -1.05% (inactive)
CC1CC(=O)O1 (stereo not given) | 3.41% (inactive)
Nc1cc(Cl)cc(Cl)c1 | 8.91% (inactive)
O=[N+]([O-])c1cc(Cl)c(Cl)cc1Cl | 27.6% (inactive)
O=NN1CCCCC1 | 21% (inactive)

Structure (SMILES) | activity change, negative = viability loss
CC(C)(C)OOC(=O)c1ccccc1 | -14.2% (inactive)
Nc1ccc([N+](=O)[O-])cc1N | 1.12% (inactive)
ClCc1ccccn1 | 8.45% (inactive)
CC(C)OC(=O)Cc1ccccc1 | 3.32% (inactive)
Nc1ccc(Cl)c(Cl)c1 | 12.8% (inactive)
CN(C)c1ccccc1 | 20.7% (inactive)
O=C(Cl)c1ccccc1F | 5.44% (inactive)
COC(=O)Nc1cccc(OC(=O)Nc2cccc(C)c2)c1 | 9.58% (inactive)
CCN(CC)CCO | 16.9% (inactive)
O=[N+]([O-])c1ccc(Cl)cc1 | 11% (inactive)
Clc1cccc(Cl)c1 | 13.8% (inactive)
CCCCOC(C)=O | 9.31% (inactive)
C=CC(=O)OC | 4.82% (inactive)
Nn1cnnc1 | 1.24% (inactive)
CC(C)[N+](=O)[O-] | 25.6% (inactive)
Clc1cc(Cl)c(Cl)c(Cl)c1 | 16.8% (inactive)
O=[N+]([O-])c1ccccc1CCl | -0.322% (inactive)
ClP(Cl)(Cl)(Cl)Cl | -2.06% (inactive)
C=CC=O | -2.03% (inactive)
Clc1ccc(Cl)c(Cl)c1 | 3.1% (inactive)
